Consider eight sequences from paper PMC7862700, “An all-to-all approach to the identification of sequence-specific readers for epigenetic DNA modifications on cytosine”.

Experiment in all cases: DAPPL (digital affinity profiling via proximity ligation, sequencing); 10 mM Tris-HCl pH 7.5, 50 mM NaCl, 1 mM DTT, 4% glycerol, room temperature, 30 min; GST-TFs on glutathione beads, 16-mer random dsDNA library, 0.1% formaldehyde crosslink after washing; high values mean tight binding
Settings in all cases: protein: recombinant; tags: N-terminal GST; dsDNA, one strand shown

The target in one assay is T1, FLI1 (Homo sapiens, UniProt Q01543 1-452).
T1 sequence: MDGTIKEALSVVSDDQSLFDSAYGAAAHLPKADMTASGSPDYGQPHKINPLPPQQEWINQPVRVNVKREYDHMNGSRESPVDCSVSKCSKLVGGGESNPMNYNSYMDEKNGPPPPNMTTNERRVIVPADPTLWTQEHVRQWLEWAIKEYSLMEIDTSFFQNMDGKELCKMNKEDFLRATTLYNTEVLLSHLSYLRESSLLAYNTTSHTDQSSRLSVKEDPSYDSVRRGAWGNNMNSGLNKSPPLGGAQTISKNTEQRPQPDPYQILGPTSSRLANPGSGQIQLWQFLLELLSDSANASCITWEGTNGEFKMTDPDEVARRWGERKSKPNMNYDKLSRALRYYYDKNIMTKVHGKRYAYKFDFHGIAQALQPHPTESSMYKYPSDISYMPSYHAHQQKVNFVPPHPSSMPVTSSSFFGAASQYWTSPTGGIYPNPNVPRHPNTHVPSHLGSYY
The method, boiled down: (§1)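 Binding signal is each hexamer's read frequency for a factor divided by its frequency in the tag-only sample. The factors were GST-fused human transcription factors from yeast, captured on glutathione beads, DNA-barcoded and pooled with that sample. Pools were incubated with 200 nmole of a random double-stranded 16-mer DNA library in Tris/NaCl/DTT/glycerol buffer at room temperature for 30 min, then washed, crosslinked with 0.1% formaldehyde, proximity-ligated with BsaI/T4 ligase (1 h, 37 °C), PCR-amplified and sequenced on an Illumina NextSeq500.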

For a further assay, the target named is T2, ELK1 (Homo sapiens, UniProt P19419 1-428).
T2 sequence: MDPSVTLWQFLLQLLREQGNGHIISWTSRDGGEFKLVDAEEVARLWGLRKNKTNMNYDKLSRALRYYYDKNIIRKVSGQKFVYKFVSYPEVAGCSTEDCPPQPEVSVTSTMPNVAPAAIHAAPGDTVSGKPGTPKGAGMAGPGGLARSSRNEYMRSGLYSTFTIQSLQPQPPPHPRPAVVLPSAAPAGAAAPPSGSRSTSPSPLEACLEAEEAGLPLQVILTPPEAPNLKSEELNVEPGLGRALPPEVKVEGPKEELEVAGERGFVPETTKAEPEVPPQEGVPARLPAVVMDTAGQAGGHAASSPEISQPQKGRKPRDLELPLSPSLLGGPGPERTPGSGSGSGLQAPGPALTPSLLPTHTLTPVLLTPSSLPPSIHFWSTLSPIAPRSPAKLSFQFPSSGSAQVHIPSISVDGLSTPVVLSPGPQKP
A digest of the protocol: as §1

Another assay addresses T3, GABPA (Homo sapiens, UniProt Q06546 1-454).
T3 sequence: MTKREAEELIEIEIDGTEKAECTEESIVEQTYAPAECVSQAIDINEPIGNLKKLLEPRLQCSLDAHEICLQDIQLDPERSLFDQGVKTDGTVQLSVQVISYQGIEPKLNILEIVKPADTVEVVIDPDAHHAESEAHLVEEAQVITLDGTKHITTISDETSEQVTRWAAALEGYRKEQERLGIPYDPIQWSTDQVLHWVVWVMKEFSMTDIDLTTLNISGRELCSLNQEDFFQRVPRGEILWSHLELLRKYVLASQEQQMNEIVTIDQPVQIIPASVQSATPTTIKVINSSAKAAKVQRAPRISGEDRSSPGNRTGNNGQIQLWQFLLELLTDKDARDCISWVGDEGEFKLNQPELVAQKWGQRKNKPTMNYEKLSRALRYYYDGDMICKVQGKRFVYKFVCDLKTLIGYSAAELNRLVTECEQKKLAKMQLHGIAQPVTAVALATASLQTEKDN
The method, boiled down: as §1

In another assay the target is T4, ERG (Homo sapiens, UniProt P11308 1-479).
T4 sequence: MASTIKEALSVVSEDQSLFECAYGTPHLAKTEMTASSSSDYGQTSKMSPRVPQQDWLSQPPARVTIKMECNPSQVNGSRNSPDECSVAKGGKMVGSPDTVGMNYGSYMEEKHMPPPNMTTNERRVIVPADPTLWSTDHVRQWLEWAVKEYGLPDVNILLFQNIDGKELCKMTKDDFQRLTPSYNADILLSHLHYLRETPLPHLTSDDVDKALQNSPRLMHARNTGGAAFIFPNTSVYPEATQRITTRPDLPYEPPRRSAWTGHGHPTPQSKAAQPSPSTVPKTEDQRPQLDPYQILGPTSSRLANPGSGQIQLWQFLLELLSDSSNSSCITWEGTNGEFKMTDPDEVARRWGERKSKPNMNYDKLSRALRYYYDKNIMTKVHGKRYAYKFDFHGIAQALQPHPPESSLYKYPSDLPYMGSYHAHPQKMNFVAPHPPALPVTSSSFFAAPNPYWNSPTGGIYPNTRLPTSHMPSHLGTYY
A digest of the protocol: as §1

The target in a further assay is ELF1 (Homo sapiens, UniProt P32519 1-619). A digest of the protocol: as §1
ELF1, sequence (P32519 whole entry): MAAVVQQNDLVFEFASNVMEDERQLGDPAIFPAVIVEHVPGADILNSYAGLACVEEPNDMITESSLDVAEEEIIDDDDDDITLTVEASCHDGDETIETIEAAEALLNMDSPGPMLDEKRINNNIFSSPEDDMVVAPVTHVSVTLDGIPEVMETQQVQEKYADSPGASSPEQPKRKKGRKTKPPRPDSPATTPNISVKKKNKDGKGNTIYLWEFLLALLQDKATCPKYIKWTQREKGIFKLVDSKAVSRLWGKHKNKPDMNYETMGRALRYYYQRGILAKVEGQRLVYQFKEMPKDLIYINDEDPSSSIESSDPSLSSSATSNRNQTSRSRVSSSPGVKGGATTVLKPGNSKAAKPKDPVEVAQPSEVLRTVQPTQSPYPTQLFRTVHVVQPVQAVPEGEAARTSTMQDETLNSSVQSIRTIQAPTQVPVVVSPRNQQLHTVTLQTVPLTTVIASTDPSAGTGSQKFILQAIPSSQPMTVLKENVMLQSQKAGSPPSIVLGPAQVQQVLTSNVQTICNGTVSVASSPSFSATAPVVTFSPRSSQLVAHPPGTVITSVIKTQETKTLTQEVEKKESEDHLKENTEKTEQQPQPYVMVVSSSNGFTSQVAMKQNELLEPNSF
A further assay addresses T5, EHF (Homo sapiens, UniProt Q9NZC4 1-300).
T5 sequence: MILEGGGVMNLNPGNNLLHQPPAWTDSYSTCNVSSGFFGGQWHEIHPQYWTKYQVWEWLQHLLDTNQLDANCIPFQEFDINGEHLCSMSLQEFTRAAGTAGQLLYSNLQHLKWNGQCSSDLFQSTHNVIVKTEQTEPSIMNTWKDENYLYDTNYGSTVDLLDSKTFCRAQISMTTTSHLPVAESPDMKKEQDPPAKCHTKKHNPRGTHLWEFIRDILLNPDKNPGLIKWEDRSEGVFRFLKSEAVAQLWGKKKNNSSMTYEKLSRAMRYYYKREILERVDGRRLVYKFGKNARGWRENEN
A digest of the protocol: as §1

For the next assay, the target named is SPI1 (Homo sapiens, UniProt P17947 1-270). The method, boiled down:
as §1

In another assay the target is SPIB (Homo sapiens, UniProt Q01892 1-262). The method, boiled down: as §1
SPIB, sequence (Q01892 whole entry): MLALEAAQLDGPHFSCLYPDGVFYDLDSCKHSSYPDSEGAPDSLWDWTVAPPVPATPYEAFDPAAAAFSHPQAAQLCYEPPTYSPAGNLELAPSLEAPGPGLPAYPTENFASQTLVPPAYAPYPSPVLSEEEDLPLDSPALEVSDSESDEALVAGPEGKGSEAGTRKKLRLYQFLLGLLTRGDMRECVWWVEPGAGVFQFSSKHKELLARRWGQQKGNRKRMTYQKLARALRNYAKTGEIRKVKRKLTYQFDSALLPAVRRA
The target in another assay is T6, ELK3 (Homo sapiens, UniProt P41970 1-407).
T6 sequence: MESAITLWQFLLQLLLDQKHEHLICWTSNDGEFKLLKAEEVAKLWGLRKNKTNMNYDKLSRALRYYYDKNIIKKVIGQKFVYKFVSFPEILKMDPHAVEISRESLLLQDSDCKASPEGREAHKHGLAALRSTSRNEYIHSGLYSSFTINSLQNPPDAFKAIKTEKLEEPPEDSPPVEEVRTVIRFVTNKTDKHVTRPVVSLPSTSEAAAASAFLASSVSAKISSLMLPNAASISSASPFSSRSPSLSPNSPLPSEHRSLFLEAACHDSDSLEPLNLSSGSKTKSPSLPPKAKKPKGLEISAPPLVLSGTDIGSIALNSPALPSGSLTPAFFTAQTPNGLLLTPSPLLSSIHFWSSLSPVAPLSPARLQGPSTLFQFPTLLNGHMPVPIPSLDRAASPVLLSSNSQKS
The method, boiled down:
as §1

Take ATATGC: the binding signal with FLI1 was 1.09 fold enrichment (6-mer frequency, TF over GST control); with ELK1, 1.15 fold enrichment (6-mer frequency, TF over GST control); with GABPA, 1.15 fold enrichment (6-mer frequency, TF over GST control); with ERG it was 1.13 fold enrichment (6-mer frequency, TF over GST control); with ELF1, 1.1 fold enrichment (6-mer frequency, TF over GST control); in the assay with EHF it was 1.08 fold enrichment (6-mer frequency, TF over GST control). For the same sequence, the binding signal was 1.16 fold enrichment (6-mer frequency, TF over GST control) in the assay with SPI1; 1.07 fold enrichment (6-mer frequency, TF over GST control) with SPIB; 1.05 fold enrichment (6-mer frequency, TF over GST control) in the assay with ELK3.

Consider GCTCAA, for which the binding signal in the assay with FLI1 is 1.05 fold enrichment (6-mer frequency, TF over GST control); with ELK1 it was 1.1 fold enrichment (6-mer frequency, TF over GST control); with GABPA, 1.05 fold enrichment (6-mer frequency, TF over GST control); with ERG, 1.15 fold enrichment (6-mer frequency, TF over GST control); with ELF1 it was 1.09 fold enrichment (6-mer frequency, TF over GST control); with EHF, 1.13 fold enrichment (6-mer frequency, TF over GST control). The binding signal was 1.09 fold enrichment (6-mer frequency, TF over GST control) with SPI1; 1.1 fold enrichment (6-mer frequency, TF over GST control) with SPIB; 1.01 fold enrichment (6-mer frequency, TF over GST control) with ELK3.

TCCATA: the binding signal with FLI1 was 1.33 fold enrichment (6-mer frequency, TF over GST control); in the assay with ELK1, 1.3 fold enrichment (6-mer frequency, TF over GST control); in the assay with GABPA it was 1.18 fold enrichment (6-mer frequency, TF over GST control); in the assay with ERG it was 1.25 fold enrichment (6-mer frequency, TF over GST control); with ELF1, 1.23 fold enrichment (6-mer frequency, TF over GST control); in the assay with EHF it was 1.24 fold enrichment (6-mer frequency, TF over GST control). Also, the binding signal with SPI1 is 1.18 fold enrichment (6-mer frequency, TF over GST control); with SPIB, 1.21 fold enrichment (6-mer frequency, TF over GST control); with ELK3, 1.35 fold enrichment (6-mer frequency, TF over GST control).

For the sequence TCGCTT, the binding signal with FLI1 was 1.22 fold enrichment (6-mer frequency, TF over GST control); in the assay with ELK1, 1.3 fold enrichment (6-mer frequency, TF over GST control); with GABPA it was 1.23 fold enrichment (6-mer frequency, TF over GST control); with ERG it was 1.18 fold enrichment (6-mer frequency, TF over GST control); with ELF1, 1.19 fold enrichment (6-mer frequency, TF over GST control); in the assay with EHF, 1.2 fold enrichment (6-mer frequency, TF over GST control). Further, the binding signal is 1.08 fold enrichment (6-mer frequency, TF over GST control) with SPI1; 1.38 fold enrichment (6-mer frequency, TF over GST control) in the assay with SPIB; 1.18 fold enrichment (6-mer frequency, TF over GST control) with ELK3.

As to GTTCTG, the binding signal is 1.14 fold enrichment (6-mer frequency, TF over GST control) with FLI1; 1.21 fold enrichment (6-mer frequency, TF over GST control) with ELK1; 1.16 fold enrichment (6-mer frequency, TF over GST control) with GABPA; 1.16 fold enrichment (6-mer frequency, TF over GST control) with ERG; 1.08 fold enrichment (6-mer frequency, TF over GST control) with ELF1; 1.16 fold enrichment (6-mer frequency, TF over GST control) with EHF. Further, the binding signal was 1.17 fold enrichment (6-mer frequency, TF over GST control) in the assay with SPI1; 1.16 fold enrichment (6-mer frequency, TF over GST control) with SPIB; 1.18 fold enrichment (6-mer frequency, TF over GST control) with ELK3.

Regarding CTGTAC, the binding signal with FLI1 was 1.28 fold enrichment (6-mer frequency, TF over GST control); with ELK1 it was 1.31 fold enrichment (6-mer frequency, TF over GST control); with GABPA, 1.23 fold enrichment (6-mer frequency, TF over GST control); with ERG, 1.39 fold enrichment (6-mer frequency, TF over GST control); with ELF1 it was 1.38 fold enrichment (6-mer frequency, TF over GST control); in the assay with EHF, 1.33 fold enrichment (6-mer frequency, TF over GST control). Further, the binding signal with SPI1 was 1.4 fold enrichment (6-mer frequency, TF over GST control); with SPIB, 1.3 fold enrichment (6-mer frequency, TF over GST control); with ELK3, 1.24 fold enrichment (6-mer frequency, TF over GST control).

Turning to ACCTTT, the binding signal with FLI1 is 1.52 fold enrichment (6-mer frequency, TF over GST control); with ELK1 it was 1.33 fold enrichment (6-mer frequency, TF over GST control); with GABPA it was 1.47 fold enrichment (6-mer frequency, TF over GST control); in the assay with ERG, 1.38 fold enrichment (6-mer frequency, TF over GST control); with ELF1, 1.47 fold enrichment (6-mer frequency, TF over GST control); in the assay with EHF it was 1.38 fold enrichment (6-mer frequency, TF over GST control). Further, the binding signal with SPI1 was 1.49 fold enrichment (6-mer frequency, TF over GST control); in the assay with SPIB, 1.45 fold enrichment (6-mer frequency, TF over GST control); with ELK3 it was 1.35 fold enrichment (6-mer frequency, TF over GST control).

As for CGTTCT, the binding signal with FLI1 is 1.37 fold enrichment (6-mer frequency, TF over GST control); with ELK1, 1.41 fold enrichment (6-mer frequency, TF over GST control); with GABPA, 1.44 fold enrichment (6-mer frequency, TF over GST control); with ERG, 1.55 fold enrichment (6-mer frequency, TF over GST control); with ELF1, 1.5 fold enrichment (6-mer frequency, TF over GST control); in the assay with EHF, 1.3 fold enrichment (6-mer frequency, TF over GST control). Moreover, the binding signal was 1.39 fold enrichment (6-mer frequency, TF over GST control) with SPI1; 1.43 fold enrichment (6-mer frequency, TF over GST control) with SPIB; 1.52 fold enrichment (6-mer frequency, TF over GST control) with ELK3.
